About 690 (0.19%) of roughly 360,000 compounds were called active. The full list was thinned out, with actives kept by preference. A number with no mark means an inactive call.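 Rule for the calls: active = fluorescence ratio to DMSO below 75%, the collection mean minus 3 SD; inconclusive = too few cells collected in the well; inactive = the rest.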
target: ATP-binding cassette sub-family B member 6 (Homo sapiens) (UniProt Q9NP58); experiment: blockers of ABCB6-driven porphyrin uptake – K562-ABCB6 cells, flow cytometry, MLPCN library, primary screen (AID 602162); details: K562-ABCB6 porphyrin accumulation, 1 h, at 10 µM, stronger effect = lower value;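 note: signal is porphyrin accumulated inside mitochondria; 100% equals median channel fluorescence of DMSO control wells; lower ratio means ABCB6 inhibition with less porphyrin fluorescence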
Sequence (Q9NP58 whole entry, looked up): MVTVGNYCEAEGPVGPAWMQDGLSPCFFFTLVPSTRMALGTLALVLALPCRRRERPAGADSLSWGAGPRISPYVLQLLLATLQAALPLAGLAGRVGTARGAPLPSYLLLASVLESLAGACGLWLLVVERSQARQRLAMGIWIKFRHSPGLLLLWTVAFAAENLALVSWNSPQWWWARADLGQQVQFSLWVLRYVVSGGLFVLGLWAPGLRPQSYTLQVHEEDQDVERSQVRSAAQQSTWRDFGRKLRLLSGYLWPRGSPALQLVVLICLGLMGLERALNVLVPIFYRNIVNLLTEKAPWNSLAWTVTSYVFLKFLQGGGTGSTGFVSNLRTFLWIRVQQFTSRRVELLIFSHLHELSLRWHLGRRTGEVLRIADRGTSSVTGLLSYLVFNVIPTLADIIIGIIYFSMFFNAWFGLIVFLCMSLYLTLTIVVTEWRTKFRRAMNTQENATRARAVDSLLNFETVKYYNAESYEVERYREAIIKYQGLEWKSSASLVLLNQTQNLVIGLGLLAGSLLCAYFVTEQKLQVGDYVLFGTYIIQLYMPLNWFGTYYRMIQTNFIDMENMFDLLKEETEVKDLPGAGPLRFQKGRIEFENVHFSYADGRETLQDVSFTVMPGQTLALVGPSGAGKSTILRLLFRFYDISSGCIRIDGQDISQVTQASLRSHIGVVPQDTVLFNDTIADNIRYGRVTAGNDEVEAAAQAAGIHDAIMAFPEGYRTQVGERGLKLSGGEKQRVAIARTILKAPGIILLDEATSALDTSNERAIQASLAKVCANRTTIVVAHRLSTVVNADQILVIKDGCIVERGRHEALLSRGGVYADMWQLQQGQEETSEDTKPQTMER

| SMILES | fluorescence ratio to DMSO |
| --- | --- |
| O=C(NCc1cccs1)C(=O)NCC1OCCCN1S(=O)(=O)c1ccc(F)cc1 (configuration not stated) | 103% |
| COc1ccc(CCNC(=O)CN(c2ccccc2)S(C)(=O)=O)cc1OC | 95% |
| CCS(=O)(=O)N1CCC(N2CCN(c3ccccc3)CC2)CC1 | 70% (active) |
| CCOC(=O)c1cc(-c2sc(NC(=O)c3ccccc3)nc2C)n(-c2ccc(Br)cc2)n1 | 90% |
| O=C(NCCSc1ncc(-c2ccccc2)[nH]1)c1ccco1 | 74% (active) |
| CC(C)(C)Cc1c(C2CCCCC2)nc2ccc(Br)cn12 | 101% |
| CC1(C(=O)Nc2ccc3c(c2)OCCO3)CCN1C(=O)Cc1cc(F)ccc1F (configuration not stated) | 100% |
| O=C(COc1ccc(-n2cnnn2)cc1)Nc1ccccc1Cl | 73% (active) |
| O=C1COc2ccc(S(=O)(=O)NCCc3ccc(Cl)cc3)cc2N1 | 93% |
| CC1CCN(S(=O)(=O)c2nnc(NC(=O)COc3ccccc3F)s2)CC1 | 100% |
| CCn1ccnc1CNC(=O)CC1C(=O)NCCN1Cc1ccc(F)cc1Cl (configuration not stated) | 92% |
| COc1ccc(CCNS(=O)(=O)c2ccc(C(=O)NCc3ccco3)cc2)cc1OC | 100% |
| Nc1nc(COC(=O)CCC(=O)c2ccc(Cl)cc2)nc(Nc2ccccc2)n1 | 94% |
| Cc1ccc(SCCC(=O)NCc2ccccn2)cc1 | 98% |
| O=C(Nc1cc(=O)[nH]c2ncnn12)c1ccccc1Cl | 101% |
| NC(=O)c1ncc(C(F)(F)F)cc1Oc1ccc(F)cc1 | 91% |
| CCOc1ccc(CCNC(=O)COC(=O)c2ccc(C)c(S(=O)(=O)N3CCOCC3)c2)cc1OCC | 101% |
| COc1cc([N+](=O)[O-])ccc1NC(=S)N1CCN(c2ccccn2)CC1 | 98% |
| COCCNC(=O)C(OC(=O)c1cccs1)c1ccc(F)cc1 (configuration not stated) | 100% |
| Cn1ncc2c(Nc3cccc4ccccc34)ncnc21 | 85% |
| COc1ccc(CCNS(=O)(=O)c2ccc(Cl)s2)cc1OC | 88% |
| COc1ccc(-c2cnc(SCCNC(=O)c3ccc4c(c3)OCO4)[nH]2)cc1 | 98% |
| Cc1ccc2c(C)c(C(=O)N(C)Cc3ccncn3)oc2c1C | 96% |
| Cc1ccccc1Cn1c(C)c(C(=O)NCc2cccc(C(F)(F)F)c2)sc1=O | 98% |

| SMILES | fluorescence ratio to DMSO |
| --- | --- |
| Cc1ccc(S(=O)(=O)N2CCC(Oc3ccc(-n4cnnn4)cc3)CC2)cc1 | 96% |
| CCOC(=O)C1=C(C)NC2=C(C(=O)CC(C)(C)C2)C1c1ccsc1 (configuration not stated) | 100% |
| COc1ccccc1N1CCN(C(=O)c2cc(=O)c3cc(C)cc(C)c3o2)CC1 | 101% |
| CN(CC(=O)Nc1cccc(F)c1)C(=O)C1CSC2(C)CCC(=O)N12 (configuration not stated) | 96% |
| O=C(Nc1ccc(F)cc1)Nc1nnc([C@H]2C[C@H](O)[C@@H](CO)O2)s1 | 104% |
| O=C(NC1CCCCC1)c1ccc2c(=O)n(CC3CCCO3)c(=O)[nH]c2c1 (configuration not stated) | 97% |
| O=C(/C=C/c1ccccc1)Oc1coc(CSc2ncccn2)cc1=O | 104% |
| Cc1cccc(NC(=O)c2ccc(OCC(=O)NCc3ccccc3)cc2)c1C | 97% |
| ON=C1/C(=N\O)CC2(C/C1=N/O)OCCO2 | 103% |
| CC(C)[C@H](NC(=O)Nc1ccc(S(N)(=O)=O)cc1)C(=O)O | 107% |
| COC(=O)CNC(=O)c1cc(-c2ccncc2)nc2ccccc12 | 70% (active) |
| Cc1cccc(C(=O)NCc2nnc(SC(C)C(=O)Nc3nnc(C)s3)n2C)c1 (configuration not stated) | 101% |
| Cc1nn(-c2ccccc2)c(C)c1C(=O)OCC(=O)NC(=O)NC1CCCCC1 | 74% (active) |
| O=C(Nn1cnc2ccccc2c1=O)c1ccc(F)cc1Cl | 26% (active) |
| COc1ccc(CC(=O)NCc2nnc(SCC(=O)Nc3ncc(C)s3)n2C)cc1 | 103% |
| COc1ccc(CN2C(=O)CC(Cc3ccc(C)cc3)C2=O)cc1OC (configuration not stated) | 97% |
| COC(=O)c1ccc(CSc2ccc(S(=O)(=O)N3CCCCC3)cn2)cc1 | 100% |
| O=C(Nc1ccccc1Cl)/C(Cl)=C(\Cl)S(=O)c1ccccc1 (configuration not stated) | 43% (active) |
| Cc1cnc(C(=O)OCc2c(C)cc(C(C)(C)C)cc2C)cn1 | 104% |
| COc1ccc(CCNC2=C(Cl)C(=O)N(Cc3ccccc3)C2=O)cc1OC | 73% (active) |
| CCOC(=O)[C@]12CCC=C1N(Cc1ccco1)C(=O)[C@H](CC(=O)NCc1cccc(C(F)(F)F)c1)C2 | 107% |
| CCOC(=O)C1CCCN(C(=O)COc2ccc(N(C)S(=O)(=O)c3ccc(C)cc3)cc2)C1 (configuration not stated) | 98% |
| O=C(NCCS(=O)(=O)N1CCN(c2ccccc2)CC1)c1ccco1 | 98% |
